Data reported in PubChem BioAssay (NCATS).
Results filed as inconclusive are left out. Where a call stands in place of a potency, no number is given. A number with no mark means an inactive call. The source made the active and inactive calls. Unless noted, the call rests on the fitted dose curve; in most records, active means well fitted curve in the direction sought with a large enough effect; inconclusive means small, poorly fitted or top-dose-only effect, or another doubt; inactive means no such curve, though single readings can be large; an effect the other way counts as inactive or inconclusive.

Key:
[1] = qHTS to identify inhibitors of the type 1 interferon - major histocompatibility complex class I in skeletal muscle: primary screen against the NCATS Mechanism Interrogation Plate v5.0 (MIPE) Libary (AID 1347411); further: nearly all actives have a fitted effect of over 65% in size
In short: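 Luminescence from CRISPR HiBit-tagged endogenous HLA-B in human myoblasts reported MHC class I level after 24 h of IFN-beta (4 ng/ml) plus compound. Compounds ran as 11-point 1:3 series, top 46 uM final.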

[2] = Primary qHTS for small molecule stabilizers of the endoplasmic reticulum resident proteome: Secreted ER Calcium Modulated Protein (SERCaMP) assay (AID 1508630)
In short: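 The SH-SY5Y reporter protocol was run at 3 concentrations up to 38.3 uM (primary) or 11 concentrations (follow-up): 16 h compound, 100 nM thapsigargin for 4 h, then extracellular luciferase luminescence.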

[3] = target: Calcium and integrin-binding protein 1 (Homo sapiens) (UniProt Q99828); assay: Primary qHTS for Identification of Calcium Integrin Binding Protein 1 (CIB1) Competitor (AID 1508620);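 further: GST tagged CIB1 binding a fluorescein labelled alphaIIb integrin peptide tracer; top concentration of the series differs between compounds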
In short: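 CIB1-GST (1 uM final) and compound incubated 15 min at room temperature before adding FITC-alphaIIb peptide tracer (100 nM final). Competition for binding read by fluorescence polarization (ex 480, em 540) after another 15 min at room temperature.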

[4] = target: Cytochrome P450 2D6 (Homo sapiens) (UniProt P10635); assay: Cytochrome P450 family 2 subfamily D member 6 (CYP2D6) small molecule antagonists: luciferase biochemical (cell-free) qHTS assay (AID 1645840; active means well fitted curve in the direction sought with a large enough effect in the repeat runs; an effect the other way counts as inactive or inconclusive; further: nearly all actives have a fitted effect of over 55% in size; further: potency means the concentration at half of the fitted maximal effect; on activity change, negative = inhibition: series mostly up to about 57 µM)
In short: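 P450-Glo CYP2D6 system: proluciferin substrate converted by enzyme to luciferin, read by luminescence proportional to activity. Enzyme-substrate mix with compound 10 min at room temperature, then NADPH regeneration 1 h before detection reagent.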

[5] = Counterscreen qHTS for small molecule stabilizers of the endoplasmic reticulum resident proteome: GLuc-NoTag assay (AID 1508627); further: potency means the concentration at half of the fitted maximal effect; on activity change, negative = inhibition: series mostly up to about 76 µM
In short: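 Counterscreen line: SH-SY5Y-GLuc-NoTag cells, treated with compound 19 hr before a 4 hr, 100 nM thapsigargin calcium depletion. Secreted Gaussia luciferase in the medium was measured by luminescence after coelenterazine was added (0.07x final), with cells unlysed.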

[6] = target: Protein phosphatase 1D (Homo sapiens) (UniProt O15297); assay: RapidFire Mass Spectrometry qHTS Assay for Modulators of WT P53-Induced Phosphatase 1 (WIP1) (AID 1347424);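 further: amount of dephosphorylated VEPPL-S-QETFS peptide product formed by WIP1; series mostly up to about 63 µM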
In short: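 RapidFire mass spectrometry measured dephosphorylated peptide after 5 min room-temperature reaction of 2 uM VEPPL-pS-QETFS with 10 nM WIP1 (50 mM Tris-HCl pH 7.5, 30 mM MgCl2, 0.1 mM EGTA, BSA), following 1 hr compound preincubation; 1 uM isotope-labelled product standard.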

[7] = target: Protein phosphatase 1D (Homo sapiens) (UniProt O15297); assay: Rhodamine-PBP qHTS Assay for Modulators of WT P53-Induced Phosphatase 1 (WIP1) (AID 1347425)
In short: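 5 nM WIP1 + 10 uM Rh-PBP, 50 mM Tris pH 7.5, 30 mM MgCl2, 1 mM TCEP, 0.1 mM EGTA, BSA; cpds pinned, 1 hr RT; + 10 uM phosphopeptide; fluorescence 1-min reads x 11 min; delta = f1 - f0.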

[8] = Primary qHTS for inhibitors of La Crosse Virus (LACV) - induced cell death in SH-SY5Y cells (AID 1508616);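 further: top concentration of the series differs between compounds; higher means more rescue of cells from virus-induced death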
In short: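 Rescue of virus-induced death was read as ATPLite luminescence after 6 days at 37C, scaled between DMSO wells with LACV and without virus. Cells were SH-SY5Y, 6000/well, infected at 0.01 MOI after compound addition.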

[9] = Confirmatory qHTS for small molecule stabilizers of the endoplasmic reticulum resident proteome: Secreted ER Calcium Modulated Protein (SERCaMP) assay (AID 1508628); further: series mostly up to about 76 µM; nearly all actives have a fitted effect of over 40% in size
In short: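 Reporter secretion upon ER calcium depletion (100 nM thapsigargin, 4 h, 37C) is measured as medium luminescence with coelenterazine, after 16 h compound pretreatment of SH-SY5Y-GLuc-SERCaMP cells; primary at three concentrations up to 38.3 uM, follow-up at 11 (up to 76.6 uM).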

[10] = Cell Viability qHTS for small molecule stabilizers of the endoplasmic reticulum resident proteome (AID 1508629); conditions: cell viability counter-screen, 100 nM thapsigargin for final 4 h;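 further: potency means the concentration at half of the fitted maximal effect; compound exposure about 46 h in total before the viability read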
[11] = A High-Content qHTS Against Drug Library for the Identification of Small Molecules that Inhibit DYT1 Early Onset Primary Dystonia-Associated Cell Pathology (AID 1645839; calls by dose curve; further: series mostly up to about 46 µM)
In short: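 High-content imaging quantified EGFP-TorsinA mislocalization in HEK293-derived cells inducibly expressing DYT1 mutant torsinA, after 48 h exposure to compound given together with tetracycline induction. Cell count served as a toxicity channel alongside %pathology.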

Calcium and integrin-binding protein 1 (Homo sapiens), sequence (Q99828 whole entry, looked up): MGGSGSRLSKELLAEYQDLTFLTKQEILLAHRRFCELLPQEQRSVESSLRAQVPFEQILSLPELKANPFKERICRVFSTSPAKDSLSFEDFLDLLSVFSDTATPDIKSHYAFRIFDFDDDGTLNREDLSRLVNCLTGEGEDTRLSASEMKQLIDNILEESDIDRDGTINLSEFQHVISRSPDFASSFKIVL
Protein phosphatase 1D (Homo sapiens), sequence (O15297 whole entry, looked up): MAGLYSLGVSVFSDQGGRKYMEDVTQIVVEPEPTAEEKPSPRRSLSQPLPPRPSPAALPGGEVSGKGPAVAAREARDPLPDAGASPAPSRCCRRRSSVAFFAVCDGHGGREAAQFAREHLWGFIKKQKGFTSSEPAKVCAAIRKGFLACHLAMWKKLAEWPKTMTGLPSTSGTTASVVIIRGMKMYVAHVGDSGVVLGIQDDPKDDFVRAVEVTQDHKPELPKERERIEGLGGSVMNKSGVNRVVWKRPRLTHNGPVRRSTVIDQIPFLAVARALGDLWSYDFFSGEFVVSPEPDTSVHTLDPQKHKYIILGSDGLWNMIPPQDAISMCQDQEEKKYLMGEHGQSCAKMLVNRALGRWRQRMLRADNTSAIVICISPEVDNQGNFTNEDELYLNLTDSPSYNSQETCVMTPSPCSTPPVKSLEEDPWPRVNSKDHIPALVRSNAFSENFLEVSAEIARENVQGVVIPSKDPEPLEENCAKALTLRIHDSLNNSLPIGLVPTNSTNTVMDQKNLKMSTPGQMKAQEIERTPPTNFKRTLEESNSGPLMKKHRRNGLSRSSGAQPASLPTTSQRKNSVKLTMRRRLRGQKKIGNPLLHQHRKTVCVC
Cytochrome P450 2D6 (Homo sapiens), sequence (P10635 whole entry, looked up): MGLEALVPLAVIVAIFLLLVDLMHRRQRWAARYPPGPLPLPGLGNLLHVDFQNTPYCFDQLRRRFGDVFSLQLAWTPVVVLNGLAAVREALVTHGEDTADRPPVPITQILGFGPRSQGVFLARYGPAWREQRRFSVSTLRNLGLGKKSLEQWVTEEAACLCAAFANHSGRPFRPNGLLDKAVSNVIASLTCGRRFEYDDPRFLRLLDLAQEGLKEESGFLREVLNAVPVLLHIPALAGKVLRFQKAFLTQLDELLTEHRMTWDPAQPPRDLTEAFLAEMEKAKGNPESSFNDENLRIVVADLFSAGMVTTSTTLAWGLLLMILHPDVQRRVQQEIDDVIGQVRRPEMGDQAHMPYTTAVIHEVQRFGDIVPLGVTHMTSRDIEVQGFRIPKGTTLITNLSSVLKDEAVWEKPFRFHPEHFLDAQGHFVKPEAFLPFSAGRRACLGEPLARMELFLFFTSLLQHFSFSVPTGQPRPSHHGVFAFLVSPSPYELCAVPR

## CC1=C(CC(=O)O)c2cc(F)ccc2C1=Cc1ccc(S(C)=O)cc1 (stereo not given)
[1]
  Potency: inactive
[2]
  Potency: inactive

## OC1CCC(Nc2ncc3nc(Nc4c(F)cc(F)cc4F)n([C@@H]4CCOC4)c3n2)CC1 (stereo not given in full)
[1]
  Potency: inactive
[2]
  Potency: inactive

## CCNC(=O)CCCC=CC[C@@H]1[C@H](C=CC(O)CCc2ccccc2)[C@@H](O)C[C@@H]1O (stereo not given in full)
[3]
  Potency: inactive

## CC(C)c1c(C(=O)Nc2ccccc2)c(-c2ccccc2)c(-c2ccc(F)cc2)n1CC[C@H](O)C[C@@H](O)CC(=O)O
[3]
  Potency: inactive

## COc1cc(N2CCN(C)CC2)ccc1Nc1nc(N)c(C(=O)c2c(Cl)cccc2Cl)s1
[3]
  Potency: inactive

## CCOC(=O)N1c2ccc(C(F)(F)F)cc2[C@@H](N(Cc2cc(C(F)(F)F)cc(C(F)(F)F)c2)C(=O)OC)C[C@H]1CC
[1]
  Potency: inactive
[2]
  Potency: inactive
[4]
  Potency: inactive

## Cc1cnc(CNC(=O)c2c(=O)c3ccc(N4CCCN(C)CC4)nc3n3c2sc2ccccc23)cn1
[1]
  activity change, negative = inhibition: -4.9% [at 8.44 µM]
[2]
  Potency: inactive
[4]
  Potency: inactive

## CC(O)=C(C#N)C(=O)Nc1ccc(C(F)(F)F)cc1
[3]
  Potency: inactive

## CC[C@H](C)C(=O)O[C@H]1C[C@H](O)C=C2C=C[C@H](C)[C@H](CC[C@@H](O)C[C@@H](O)CC(=O)O)[C@H]21
[1]
  Potency: inactive
[2]
  Potency: inactive

## Cc1ccc(NC(=O)Nc2cc(C(F)(F)F)ccc2F)cc1Nc1ccc2c(c1)NC(=O)C2=Cc1ccc[nH]1
[3]
  Potency: inactive

## CCC(=C(c1ccc(O)cc1)c1ccc(OCCNC)cc1)c1ccccc1
[3]
  Potency: inactive

## C#CCN(C)CC1=Cc2ccccc2Oc2ccccc21
[1]
  Potency: inactive
[2]
  Potency: inactive

## CN1CCC[C@H]1CCO[C@](C)(c1ccccc1)c1ccc(Cl)cc1
[3]
  Potency: inactive
[5]
  Potency: inactive

## CC(C)(OCc1nn(Cc2ccccc2)c2ccccc12)C(=O)O
[1]
  Potency: inactive
[2]
  Potency: inactive
[4]
  Potency: inactive

## CN1CCc2c(n(Cc3ccc(C(=O)NO)cc3)c3ccccc23)C1
[3]
  Potency: inactive

## O=C(CCCN1CCN(c2ccc(F)cc2)CC1)NC1c2ccccc2CSc2ccccc21 (stereo not given)
[6]
  Potency: inactive
[7]
  outcome: inactive
[8]
  outcome: inactive
[3]
  Potency: inactive
[5]
  Potency: 39.8 µM (active)
[9]
  Potency: inactive
[10]
  Potency: 25.1 µM (active)
[4]
  Potency: 4.36 µM (active)

## CNC(=O)c1cc(COc2nnc(Nc3ccc(Cl)cc3)c3ccoc23)ccn1
[3]
  Potency: inactive

## CC1C(=O)OC2C(O)C34C5CC(C(C)(C)C)C36C(OC(=O)C6O)OC4(C(=O)O5)C12O (stereo not given)
[3]
  Potency: inactive

## Cc1nn(Cc2ccccc2Cl)c(C)c1CN(C)CC(O)COc1ccc(Cl)cc1 (stereo not given)
[3]
  Potency: inactive
[2]
  Potency: inactive

## CCCCC[C@H](O)C=C[C@H]1[C@H](O)CC(=O)[C@H]1CC=CCCCC(=O)O
[6]
  Potency: inactive
[7]
  outcome: inactive
[8]
  outcome: inactive
[3]
  Potency: inactive
[2]
  Potency: inactive
[11]
  outcome: inactive

## CNC(=O)[C@H](CC1=CN=C2C=CCC=C12)NC(=O)[C@@H](CC(=O)NO)CC(C)C
[3]
  Potency: inactive

## COc1cc(CNC(=O)CCCCC=CC(C)C)ccc1O
[3]
  Potency: inactive

## O=C(Nc1ncc(SCCN2CCCC2)s1)[C@]1(c2ccc(S(=O)(=O)C3CC3)cc2)C[C@@H]1C1CCCCC1
[3]
  Potency: inactive

## CCC(C)SSc1ncc[nH]1 (stereo not given)
[1]
  Potency: inactive
[2]
  Potency: inactive

## Cc1cc2c(cc1C1(c3ccc(C(=O)O)cn3)CC1)C(C)(C)CCC2(C)C
[1]
  Potency: inactive
[2]
  Potency: inactive

## NC(=O)c1noc([C@H](CCCC2CCCCC2)CC(=O)NO)n1
[1]
  Potency: inactive
[2]
  Potency: inactive

## C=C1[C@H](n2cnc3c(=O)[nH]c(N)nc32)C[C@H](O)[C@H]1CO
[3]
  Potency: inactive

## CC(C)CN(C[C@H](O)[C@H](Cc1ccccc1)NC(=O)O[C@H]1CCOC1)S(=O)(=O)c1ccc(N)cc1
[3]
  Potency: inactive
[2]
  Potency: inactive

## Cc1ccc(NC(=O)c2ccc(CN3CCN(C)CC3)cc2)cc1Nc1nc(-c2cccnc2)cs1
[3]
  Potency: inactive
[2]
  Potency: inactive

## CN(C)CCOc1ccc(-c2nc(-c3ccc4c(c3)CCC4=NO)c(-c3ccncc3)[nH]2)cc1
[3]
  Potency: inactive
[2]
  Potency: inactive

## Oc1cc(O)cc(C=Cc2ccc(O)c(O)c2)c1
[3]
  Potency: inactive
[2]
  Potency: inactive

## COc1ccc2cc1Oc1ccc(cc1)C[C@H]1c3cc(c(OC)cc3CCN1C)Oc1c(OC)c(OC)cc3c1[C@H](C2)N(C)CC3
[3]
  Potency: inactive
[2]
  Potency: inactive

## Cc1cc(CS(=O)(=O)c2ccccc2)cc(OCc2ccc(CN3CCC[C@H]3CO)cc2)c1
[3]
  Potency: inactive
[2]
  Potency: inactive

## CCCCN(CCCC)CC(O)c1cc(Cl)cc2c1-c1ccc(Cl)cc1C2=Cc1ccc(Cl)cc1 (stereo not given)
[3]
  Potency: inactive
[2]
  Potency: inactive

## CN[C@@H]1[C@@H](O)[C@@H](O[C@@H]2[C@@H](O)[C@H](O[C@H]3O[C@H](CN)[C@@H](O)[C@H](O)[C@@H]3O)[C@@H](N)C[C@@H]2NC(=O)[C@@H](O)CN)OC[C@]1(C)O
[3]
  Potency: inactive
[2]
  Potency: inactive
